Pf Dd2 growth: qHTS Primary assay for Inhibitors of Plasmodium falciparum Dd2 growth in vitro. P. falciparum Dd2 growth, SYBR Green, 72 h. AID 1347417, 2020. Potency, µM (highest dose often 28.9 µM), hits mostly inhibitors. 4.3% of 120,000 active; active means well fitted inhibition curve with a large enough effect; further: nearly all actives have a fitted effect of over 65% in size
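Infected erythrocytes (Dd2, 0.3% parasitemia, 2.5% hematocrit final) are added to compound in RPMI-1640/Albumax II medium, grown 72 h at 37C in low oxygen, then lysed with saponin/Triton-X containing SYBR Green and read by fluorescence.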
Large screens that a line does not name were inactive. This is one part of a sample in which hits are shown more often than they occur.

CSCCC(NS(=O)(=O)c1ccc2c(c1)oc(=O)n2C)C(=O)N1CCN(c2cc(C)ccc2C)CC1 (stereo not drawn)	none
COc1ccc(Cc2c(C)nn(-c3nc(C)c(C(=O)Nc4ccc(C)cc4C)s3)c2C)cc1	none
COc1ccc(-c2noc([C@@H]3CCCN3C(=O)c3cc(Cl)ccc3OC)n2)cc1	none
O=C(COc1ccccc1)N1CCCC1c1nc(C2CCOCC2)no1 (stereo not drawn)	none
CN1CCCCCC(O)c2cc(C(=O)NCc3nc4ccccc4n3C)ccc21 (stereo not drawn)	none
COc1ccc(F)c(CN2CCCN3CCC[C@H]3C2)c1Cl	Pf Dd2 growth 13µM
CC(C)S(=O)(=O)N1CCC(OC2CCN(Cc3cccnc3)CC2)CC1	none
COc1ccc(Cl)cc1S(=O)(=O)N1CCN(C(=O)c2cc(-c3ccc(Br)cc3)n[nH]2)CC1	Pf Dd2 growth 10µM
CCOc1ccc(Cn2c(CNS(=O)(=O)c3c(C)cc(C)cc3C)nc3cccnc32)cc1	none
CCOC(=O)C1CCCN(C(=O)CC(c2ccc3c(c2)OCO3)c2cn(CC)c3ccccc23)C1 (stereo not drawn)	Pf Dd2 growth 7.08µM
OC(COc1ccccc1-c1ccncc1)CN1CCOCC1 (stereo not drawn)	none
CC1Oc2ccc(NC(=O)Cc3ccc(F)cc3)cc2CN(Cc2ccc(Cl)cc2)C1=O (stereo not drawn)	Pf Dd2 growth 10µM
COC[C@H]1CCCN1[C@@H]1[C@H](O)[C@H](CO)O[C@@H]1CN(Cc1ccc(F)cc1)Cc1ccc(F)cc1	Pf Dd2 growth 4.47µM
COc1ccc(-c2noc(C(=O)O)c2[C@@H](C)NC(=O)Cc2ccccc2)cc1	none
COc1ccc(-c2noc(N3CCC(C(=O)Nc4ccc(F)cc4Cl)CC3)n2)cc1	none
COC(=O)c1ccccc1NC(=O)Cn1c(=O)nc(-c2ccccc2)c2cc(Cl)ccc21	none
Cc1ccc(-c2noc([C@@H]3Cc4nc[nH]c4CN3Cc3cccs3)n2)cc1	none
Cc1ccccc1-c1cnc2[nH]cc(CC(=O)Nc3ccn(C)n3)c2c1	none
COc1ccc(CN2Cc3cc(NC(=O)c4ccccc4F)ccc3OC(C)C2=O)c(OC)c1 (stereo not drawn)	Pf Dd2 growth 3.2µM
COc1ccccc1NC(=O)Cn1c(SCC(=O)Nc2ccc(F)cc2)nc2ccccc21	none
Cc1ccc(C(=O)N2CCC3(CC2)CC(O)CCO3)cc1 (stereo not drawn)	none
CC(C)c1nc(C2Cc3ccccc3N2C(=O)NC2CCCC2)no1 (stereo not drawn)	none
CS(=O)(=O)N1CCC(OC2CCN(C(=O)C3CC3)CC2)CC1	none
COc1ccc(CC(=O)N2CC3CC(C2)[C@H]2CCCC(=O)N2C3)cc1 (stereo partly drawn)	none
CN(C)[C@@H]1CN(Cc2ccccn2)CC[C@@H]1CO	none
COCCNS(=O)(=O)c1cc(C(=O)O)cc(-c2c(OC)cccc2OC)c1	none
Cc1cc2nc3n(c(=O)c2n1CC(=O)Nc1ccccc1)CCCCC3	none
COc1ccc(C(=O)N2CCCCCNC(=O)[C@@H]3CCCC[C@@H]32)c(OC)n1	none
O=C(NCc1csc2ccc(Cl)cc12)C1CC2(CCNCC2)CN1 (stereo not drawn)	none
COc1ccc(C(=O)N2CC(CO)C3(CCNCC3)C2)c(OC)c1 (stereo not drawn)	none
CC1CCC(NC(=O)c2noc(-c3ccccc3F)n2)CC1 (stereo not drawn)	none
CC1(C)[C@H](Cc2cc(COc3ccccc3)on2)C[C@@H]1NC(=O)COc1ccccc1	Pf Dd2 growth 8.9µM
Cc1cccc(NC(=O)c2cc(-c3ccc[nH]3)n[nH]2)c1	none
c1ccc(CNc2ncc(CN3CCC4(CCNCC4)CC3)cn2)cc1	none
O=C(COc1cccc(-c2nnc3n2CCCC3)c1)Nc1ccc(Cl)cc1F	none
Cc1ccc(Nc2nc3nonc3nc2Nc2cccc(C(F)(F)F)c2)cc1Cl	Pf Dd2 growth 1.1µM
CCCCc1nn(CC(=O)NCc2c(F)ccc(OC)c2F)c(=O)n1CC	none
CC1=NS(=O)(=O)N(Cc2ccccc2)C=C1C(=O)OCc1noc(C2CCCCC2)n1	none
COc1ccc(Cl)cc1NC(=O)Cn1nnc(C(=O)NCc2cccs2)c1N	none
CCCCOc1ccc(C(=O)NCCc2sc(-c3ccc(OC)c(OC)c3)nc2C)cc1	none
COc1ccccc1N1CCN(c2ncc3c(n2)CCN(Cc2ccccc2F)C3)CC1	none
CCOC(=O)c1ccc(NC(=O)c2csc3c2CCCC3)cc1	none
COc1cccc(C(=O)N2CCn3c(nn(-c4ccncc4)c3=O)C2)c1	none
COc1ccc(CN2CCCC3(CC(Cc4ccccc4)=NO3)C2)cc1 (stereo not drawn)	none
COc1ncc(-c2cnc3[nH]cc(CC(=O)N4CCOCC4)c3c2)cn1	none
COc1ccc2[nH]cc(CCNC(=O)Nc3ccccc3)c2c1	none
CN(Cc1ccc(-c2ccccc2)cc1)C(=O)Nc1ccccc1	none
O=C(c1c[nH]c2ccccc12)N1CCC2(CC1)CN(c1ccncn1)CC2CO (stereo not drawn)	Pf Dd2 growth 5.6µM
CC1(C(=O)NCC2CC2)CCc2cnc(NCc3ccccc3)nc21 (stereo not drawn)	none
CCOc1ccc(C2c3c(-c4ccc(C)cc4)n[nH]c3C(=O)N2c2ccc(Cl)cc2)cc1 (stereo not drawn)	Pf Dd2 growth 10µM
COCCNC(=O)C(NC(=O)C1CCCC1)C1CCN(C(=O)c2cccs2)CC1 (stereo not drawn)	none
NC(=O)c1cccnc1OC1CCN(C(=O)c2cccs2)C1 (stereo not drawn)	none
CC(=O)c1ccc(NC(=O)N2C[C@@H]3C[C@H](C2)c2ccc(NC(=O)Nc4cccc(F)c4)c(=O)n2C3)cc1	none
CC(NC(=O)c1ccccc1)c1nc2ccccc2n1Cc1ccc(Cl)cc1 (stereo not drawn)	none
CC(C)(C)OC(=O)N1CCC(c2c(C(=O)N3CCN(C4CCCCC4)CC3)cnn2-c2cccc(Cl)c2)CC1	Pf Dd2 growth 10µM
Cc1ccc(C)c(NC(=O)Cn2cc(C(=O)c3ccc(Cl)cc3)c(=O)c3ccc(C)nc32)c1	none
Cc1ccccc1OCC(=O)N1C[C@@H](CN2CCCCC2)[C@@H](CO)C1	none
COC(=O)[C@@H]1Cc2c([nH]c3ccccc23)[C@H]2C[C@@H](NCCO)C[C@@H](c3ccc(F)cc3)N21	none
CS(=O)(=O)CCNC(=O)C1CCCN(C2CCN(Cc3cccnc3)CC2)C1 (stereo not drawn)	none
CC(C)c1ccc(CNC(=O)c2ccc3c(c2)N(C)C2CCCCN2C3=O)cc1 (stereo not drawn)	Pf Dd2 growth 2.2µM
CCc1ocnc1C(=O)N1CCC2(CC1)CC(c1ccccc1)CN(C)C2 (stereo not drawn)	none
CC(C)n1cc(C(=O)NCc2cccnc2Oc2ccc(F)cc2F)cn1	none
CCn1c(C2CCCN(C(=O)CN3C(=O)NC(=O)C3(C)C)C2)nn(C)c1=O (stereo not drawn)	none
c1cc(-c2cc(-c3cn[nH]c3)cn3cncc23)ccn1	none
CN(C)C[C@@H]1CN(c2ncccn2)C[C@H]1NC(=O)c1cnn(C)c1	none
COC(=O)c1ccc(OCC2c3cc(OC)c(OC)cc3CCN2C(=O)Cc2ccc(OC)c(OC)c2)cc1 (stereo not drawn)	Pf Dd2 growth 11µM
Cc1cccc(C(C(=O)O)N2CCC(C(=O)N3CCCC3)CC2)c1C (stereo not drawn)	none
CN1c2cccnc2CN(C(=O)Nc2cccc(F)c2)CC[C@H]1CO	none

Screening data (PubChem)
